Measured values as given in PubChem BioAssay (EPA / NIEHS).
Activity calls are given as the source filed them. How the source made its calls: active means hit-call score of the fitted dose curve at least 0.9, where 1 is the maximum; inactive means score below 0.9.

The compounds below were run against Retinoic acid receptor alpha (Homo sapiens) (UniProt P10276) (assay: ATG_DR5_RAR_CIS: Attagene CIS-FACTORIAL HepG2 Assay for human Retinoic Acid Receptor Alpha (RARE), DR5 submotif (AID 2282934;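 on AC50: reporter responds to endogenous RAR alpha beta and gamma in HepG2 not RARA alone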)). Settings: HepG2 Attagene cis-factorial RARE DR5 reporter, mRNA; actives raise or lower the signal.
Retinoic acid receptor alpha (Homo sapiens), sequence (P10276 whole entry, looked up): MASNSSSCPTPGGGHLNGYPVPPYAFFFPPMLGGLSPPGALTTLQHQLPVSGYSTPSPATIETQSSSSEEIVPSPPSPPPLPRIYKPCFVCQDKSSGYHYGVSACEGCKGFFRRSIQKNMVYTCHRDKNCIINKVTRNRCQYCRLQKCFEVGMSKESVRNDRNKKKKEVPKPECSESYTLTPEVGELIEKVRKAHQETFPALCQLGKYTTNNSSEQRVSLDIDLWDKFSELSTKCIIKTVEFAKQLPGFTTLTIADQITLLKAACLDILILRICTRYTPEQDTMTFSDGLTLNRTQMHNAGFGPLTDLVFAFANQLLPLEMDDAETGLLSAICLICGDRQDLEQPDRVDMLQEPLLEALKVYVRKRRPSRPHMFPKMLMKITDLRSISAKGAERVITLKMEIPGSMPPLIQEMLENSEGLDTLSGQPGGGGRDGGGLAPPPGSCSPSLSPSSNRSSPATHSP
Outline: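 HepG2 cells transiently transfected with multiplexed reporter units; DR5 cis-element drives reporter through endogenous transcription factors. After 24 h dosing, reporter mRNA quantified by RT-PCR, fluorescent labeling, HpaI digestion and capillary electrophoresis; bidirectional fitting versus DMSO.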
In the case of Nc1ccc(-c2ccc(N)c(N)c2)cc1N, the outcome is reported as “inactive”. For CCOP(O)OCC, the outcome was “inactive”. In the case of C#CC1(O)CCCCC1, the outcome is reported as “inactive”. O=c1[nH]c(Cl)c(Cl)cc1Cl was tested, and the outcome was “inactive”. With [CH3][Sn]([Cl])([Cl])[Cl] the outcome was “inactive”. For Nc1c(Cl)c(Cl)c(Cl)c(Cl)c1Cl, the outcome was “inactive”. With COC(=O)c1ccccc1S(=O)(=O)NC(=O)Nc1nc(C)cc(C)n1 the outcome was “inactive”. Nc1ccccc1C(=O)OCCc1ccccc1 was tested, and the outcome was “inactive”. For N#Cc1cccc(C#N)c1, the outcome was “inactive”. In the case of Nc1cc(Cl)cc(Cl)c1, the outcome is reported as “inactive”. With COC(C)(C)CCC[C@H](C)C/C=C/C(C)=C/C(=O)OC(C)C the outcome was “inactive”. [CH3][Sn]([CH3])([Cl])[Cl] was tested, and the outcome was “inactive”. In the case of CCc1cccc(C)c1N(C(=O)CCl)[C@@H](C)COC, the outcome is reported as “inactive”. O=P1(NCCCl)OCCCN1CCCl (centres undefined) was tested, and the outcome was “inactive”. O=S(=O)(c1ccccc1)c1ccccc1 was tested, and the outcome was “inactive”. For CN(C)C(=O)C(c1ccccc1)c1ccccc1, the outcome was “inactive”. In the case of C=CCc1ccc(OC(=O)Cc2ccccc2)c(OC)c1, the outcome is reported as “inactive”. CC1CCCC1.[C-]#[O+].[C-]#[O+].[C-]#[O+].[Mn] was tested, and the outcome was “inactive”. [Cl][Sb]([Cl])[Cl] was tested, and the outcome was “inactive”. With CCC(=O)c1ccc(Cl)cc1 the outcome was “inactive”. For Cc1ccc(N(SC(F)(Cl)Cl)S(=O)(=O)N(C)C)cc1, the outcome was “inactive”. CC1(C)CC(=O)CC(C)(C)N1[O] was tested, and the outcome was “inactive”. For Oc1cc(Cl)ccc1Cl, the outcome was “inactive”. For O=[N+]([O-])O.O=[N+]([O-])O.[Cd], the AC50 was 2080 nM (active).

The compounds below were run against Transcription factor E2F1 (Homo sapiens) (UniProt Q01094) (assay: ATG_E2F_CIS: Attagene CIS-FACTORIAL HepG2 Assay for human E2F Transcription Factor 1 (AID 2282935)). Settings: HepG2 Attagene cis-reporter, E2F reporter RNA transcripts; actives raise or lower the signal.
Transcription factor E2F1 (Homo sapiens), sequence (Q01094 whole entry, looked up): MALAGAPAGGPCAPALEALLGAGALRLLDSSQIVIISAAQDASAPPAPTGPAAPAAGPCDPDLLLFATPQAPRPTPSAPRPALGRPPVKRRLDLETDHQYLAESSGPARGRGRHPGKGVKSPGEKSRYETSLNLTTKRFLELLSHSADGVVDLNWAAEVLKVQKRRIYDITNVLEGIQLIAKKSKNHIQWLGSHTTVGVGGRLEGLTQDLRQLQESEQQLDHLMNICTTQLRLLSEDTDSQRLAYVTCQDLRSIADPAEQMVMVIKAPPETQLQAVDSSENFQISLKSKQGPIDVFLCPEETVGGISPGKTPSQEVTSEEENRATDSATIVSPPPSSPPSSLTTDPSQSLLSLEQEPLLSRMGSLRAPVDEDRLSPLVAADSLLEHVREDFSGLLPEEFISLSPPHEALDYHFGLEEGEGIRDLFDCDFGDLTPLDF
Outline: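 Transient MRTU transfection of HepG2; 24 h compound exposure; RNA → oligo(dT) RT → PCR → FAM label → HpaI cut → CE fluorescence. Gain/loss of signal fit against DMSO.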
For Nc1ccc(-c2ccc(N)c(N)c2)cc1N, the outcome was “inactive”. With C#CC1(O)CCCCC1 the outcome was “inactive”. For CCC(C)c1cc(C(C)(C)C)cc(-n2nc3ccccc3n2)c1O (centres undefined), the outcome was “inactive”. In the case of Nc1c(Cl)c(Cl)c(Cl)c(Cl)c1Cl, the outcome is reported as “inactive”. COC(=O)c1ccccc1S(=O)(=O)NC(=O)Nc1nc(C)cc(C)n1 was tested, and the outcome was “inactive”. For Nc1ccccc1C(=O)OCCc1ccccc1, the outcome was “inactive”. In the case of N#Cc1cccc(C#N)c1, the outcome is reported as “inactive”. For O=C(O)CCCc1ccc(N(CCCl)CCCl)cc1, the outcome was “inactive”. In the case of COc1ncc(F)c2nc(S(=O)(=O)Nc3c(F)cccc3F)nn12, the outcome is reported as “inactive”. COC(C)(C)CCC[C@H](C)C/C=C/C(C)=C/C(=O)OC(C)C was tested, and the outcome was “inactive”. In the case of BrCBr, the outcome is reported as “inactive”. With O=P1(NCCCl)OCCCN1CCCl (centres undefined) the outcome was “inactive”. CC(Cc1ccc(C(C)(C)C)cc1)CN1C[C@@H](C)O[C@@H](C)C1 (some centres undefined) was tested, and the outcome was “inactive”. In the case of O=C(O)c1cc[c]([Hg][Cl])cc1, the outcome is reported as “inactive”. C[N+](C)(C)CC(=O)O was tested, and the outcome was “inactive”. For O=S(=O)(c1ccccc1)c1ccccc1, the outcome was “inactive”. Clc1ccc(-c2ccccc2)cc1 was tested, and the outcome was “inactive”. For CN(C)C(=O)C(c1ccccc1)c1ccccc1, the outcome was “inactive”. In the case of O=P(O)(Oc1ccccc1)Oc1ccccc1, the outcome is reported as “inactive”. In the case of O=C(O)COc1ccccc1, the outcome is reported as “inactive”. For [Cl][Sb]([Cl])[Cl], the outcome was “inactive”. With CCC(=O)c1ccc(Cl)cc1 the outcome was “inactive”. For Cc1ccc(N(SC(F)(Cl)Cl)S(=O)(=O)N(C)C)cc1, the outcome was “inactive”. CC1(C)CC(=O)CC(C)(C)N1[O] was tested, and the outcome was “inactive”. For SCc1ccco1, the outcome was “inactive”. With O=CNC(N1CCN(C(NC=O)C(Cl)(Cl)Cl)CC1)C(Cl)(Cl)Cl (centres undefined) the outcome was “inactive”. O=[N+]([O-])c1cc(C(F)(F)F)c(Cl)c([N+](=O)[O-])c1Cl was tested, and the outcome was “inactive”. For C[C@]12CCC(=O)C(O)=C1CC[C@@H]1[C@@H]2CC[C@]2(C)C(=O)CC[C@@H]12, the outcome was “inactive”. For CSc1nc(N=[N+]=[N-])nc(NC(C)C)n1, the outcome was “inactive”. For O=[N+]([O-])O.O=[N+]([O-])O.[Cd], the outcome was “inactive”.
